Compound activity as filed in PubChem BioAssay.
HT1080 IDH1KD tx: toxicity to HT-1080 IDH1 knockdown cells (counter line); HT-1080 IDH1 knockdown viability, ATP luminescence, 48 h; Potency, µM (highest dose often 46.1 µM), for inactives: top-dose activity, negative = toxicity, actives largely listed as cytotoxic; hit rate 2% among 360,000; AID 686971;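 further: potency means the concentration at half of the fitted maximal effect; 0% = DMSO wells and -100% = cell-free medium wells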
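In this qHTS, HT-1080 cells depleted of IDH1 are exposed for 48 h at 37 °C to compound titrations. Toxicity is scored from CellTiter-Glo luminescence, with DMSO as full viability and medium alone as none.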
ELG1 DNA repair: blocks ELG1-dependent DNA repair in HEK293T cells; HEK293T ELG1-luciferase reporter, luminescence, 16 h; DNA damage induced by 5-fluorouridine; Potency, µM (doses to about 46.1 µM), inactives show at the top dose activity change, negative = inhibition, hits mostly inhibitors; hit rate 2.3% among 330,000; further: potency means the concentration at half of the fitted maximal effect; nearly all actives have a fitted effect of over 55% in size
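Luminescence from the luciferase reporter, measured 30 min after ONE-Glo reagent at room temperature, was the read-out. Beforehand, 2,000 cells per well were exposed for 16 hr at 37 °C to 5-fluorouridine together with compound or vehicle.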
IL1B secr inh: inhibitors of inflammasome signaling (IL-1 beta secretion); activity change, % at 57.5 µM; hit rate 4.7% among 360,000; THP-1 LPS/ATP IL-1B secretion, AlphaLISA, 16 h; active compounds read low; AID 743279; in the data active means activity change below about -50%; inconclusive means mostly about -30% to -49%
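THP-1 cells pretreated 1 hr with compounds (up to 57.5 uM final), then stimulated with LPS (250 ng/mL final) plus ATP (1.25 mM final); secreted IL-1B measured by AlphaLISA after 16 hr, decreased signal indicating inhibition.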
TDP1 cell noCPT: qHTS for Inhibitors of human tyrosyl-DNA phosphodiesterase 1 (TDP1): qHTS in cells in absence of CPT | AID 686978, 2013 | hit rate 15% among 420,000 | Potency, µM (top dose mostly 46.2 µM), for inactives: top-dose activity change, negative = growth inhibition, actives largely listed as inhibitors | DT40 Tdp1-/- hTDP1 cells, no CPT, ATP luminescence, 48 h; further: potency means the concentration at half of the fitted maximal effect; nearly all actives have a fitted effect of over 55% in size
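Growth kinetics read by CellTiter-Glo luminescence after ≥48 hr at 37 °C. Cells: DT40 Tdp1-/- stably carrying human TDP1, 400 per well, compound exposure in the absence of CPT (DMSO vehicle).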
DT40 TDP1 CPT: growth inhibition of DT40 Tdp1-/-;hTDP1 cells with camptothecin (screen for TDP1 inhibitors); chicken DT40 Tdp1-/-;hTDP1 cells + 20 nM CPT, ATP luminescence, 48 h; Potency, µM (doses to about 46.2 µM), inactives show at the highest dose activity change, negative = growth inhibition, most hits filed as inhibitors; hit rate 12% among 420,000; further: potency means the concentration at half of the fitted maximal effect; nearly all actives have a fitted effect of over 55% in size
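Chicken DT40 Tdp1-/- cells complemented with human TDP1, 400 cells/well, exposed to compounds plus 20 nM camptothecin for at least 48 h at 37 C; viability read as ATP content by CellTiter-Glo luminescence.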
HT1080NT lethal: kills 2HG-producing HT-1080-NT fibrosarcoma cells. HT-1080-NT fibrosarcoma viability, CellTiter-Glo ATP luminescence, 48 h. Potency, µM (highest dose often 46.1 µM), for the others: at the highest dose activity, negative = less viability, usual class: cytotoxic. hit rate 1.6% among 360,000;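 further: NT is the 2HG producing partner of a matched IDH1 knockdown line; potency means the concentration at half of the fitted maximal effect; 0% = DMSO-treated cells and -100% = media-only wells without cells; nearly all actives have a fitted effect of over 55% in size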
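Toxicity toward the 2HG-producing NT line was scored as %Activity, normalised to DMSO and no-cell wells, from CellTiter-Glo luminescence after 48 hours' treatment.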
* hit, by the source's call; u = inconclusive; x = no result shown. Sampled rows, rich in hits. Any-hit rate of the full collection: about 19%. Unless noted, the call rests on the fitted dose curve; in most records, active means well fitted curve in the direction sought with a large enough effect; inconclusive means small, poorly fitted or top-dose-only effect, or another doubt; inactive means no such curve, though single readings can be large; an effect the other way counts as inactive or inconclusive. Unless noted, on the % scale 0 is the no-effect control and ±100 the full control effect.

SMILES | HT1080 IDH1KD tx | ELG1 DNA repair | IL1B secr inh | TDP1 cell noCPT | DT40 TDP1 CPT | HT1080NT lethal
O=C(Nc1ccccc1C(=O)OCc1cc(=O)n2c3c(sc2n1)CCCC3)c1ccccc1 | x | x | x | u | 21µM* | x
Cc1ccnc2ccc(-c3nc4ccccc4o3)cc12 | -10% | u | -12 | 10µM* | 21µM* | -1%
COc1cccc(-c2nc(CS(=O)(=O)CC(=O)NC3CCCCC3C)c(C)o2)c1 (configuration not stated) | 17% | u | 18 | -28% | u | -2%
COc1ccc2oc(=O)c(C(=O)N3CCN(C(=O)c4ccco4)CC3)cc2c1 | 16% | 1% | 4 | -29% | -12% | 2%
Cc1ccc(N2CC(NC(=O)CCc3ccccc3)CC2=O)cc1C (configuration not stated) | x | x | x | -21% | -5% | x
CCCCCCC(=O)N1C/C=C\C(c2ccc(OC)cc2)N(Cc2ccc(F)cc2)C(=O)C1 (configuration not stated) | -9% | 10% | -4 | 23µM* | u | -3%
CCC(C)(C)C1CCC(=NNC(=S)Nc2cccnc2)CC1 (configuration not stated) | 7% | 2% | 20 | u | u | 7%
CC1Cc2ccccc2N1Cc1ccc([N+](=O)[O-])cc1 (configuration not stated) | 3% | -4% | -24 | -22% | -28% | -1%
COC(=O)CSC1=C(C#N)C(c2ccc(C)o2)CC(=O)N1 (configuration not stated) | 7.3µM* | -4% | 5 | 2.9µM* | 15µM* | u
CCOC(=O)c1ccc2nc(NC(=O)c3ccco3)sc2c1 | u | u | -4 | u | u | -23%
CCCCOc1c(Cl)cc(CNC(C)(C)CO)cc1OCC | u | -2% | -10 | -24% | u | u
Cc1ccc(NP(=O)(c2ccc(N(C)C)cc2NC(=O)c2cccs2)N2CCOCC2)cc1Cl (configuration not stated) | -13% | 16µM* | u | u | u | -12%
COc1cccc(C=Nc2cccnc2)c1O | x | -7% | x | x | x | x
CCCC(=O)NC(c1ccc(N(C)C)cc1)c1c(O)ccc2ccccc12 (configuration not stated) | -2% | 0% | -6 | 8% | 7% | 4%
CCn1cc(/C=C(\NC(=O)c2ccc(OC)c(OC)c2)C(=O)N2CCN(C)CC2)c2ccccc21 | 3% | 2% | -12 | 8% | u | 0%
CCOC(=O)Cc1csc(NC(=S)NC(=O)c2cc(OC)c(OC)c(OC)c2)n1 | -1% | -23% | 20 | 12µM* | u | 2%
Cc1ccc(S(=O)(=O)N2CCCC2)cc1C(=O)NCCN1CCOCC1 | 0% | u | 14 | -15% | -9% | -1%
COc1ccc(S(=O)(=O)N2CCc3ccccc32)cc1C(=O)NCCc1ccccn1 | -19% | 18µM* | 15 | -11% | -27% | -26%
C[C@@H](O)[C@H]1C(=O)N2C(C(=O)O)=C(S[C@@H]3CN[C@H](CNS(N)(=O)=O)C3)[C@H](C)[C@H]12 | x | x | x | -60% | u | x
O=C(c1ccc(Cl)c(S(=O)(=O)N2CCCCC2)c1)N1CCCC1 | -4% | u | 17 | -14% | -16% | 0%
CN(C(=O)c1ccc(Cl)c([N+](=O)[O-])c1)C1(C)CCS(=O)(=O)C1 (configuration not stated) | 2% | 0% | u | -2% | 7% | 4%
COC(=O)c1ccc(-c2ccc(OC)c([C@H]3[C@H]4C=CC[C@@H](C)[C@@H]4C(=O)N3Cc3ccccc3)c2)cc1 | -2% | -11% | 49 | 6.5µM* | 5.8µM* | -1%
COc1cccc(C(=O)Nc2c3c(nn2-c2ccc(C)cc2C)CS(=O)(=O)C3)c1OC | x | x | x | 23µM* | u | x
CCOC(=O)c1coc(C(=O)OCC)c1C(=O)OCC | 13% | x | -3 | 2% | -5% | 2%
c1ccc(-c2ccc(CN3C[C@@H]4C(c5ccccc5)C5(c6cccnc6)CC4(C5)[C@H]3c3ccccc3)cc2)cc1 (some centres not stated) | -16% | u | 0 | u | u | -4%
SMILES | HT1080 IDH1KD tx | ELG1 DNA repair | IL1B secr inh | TDP1 cell noCPT | DT40 TDP1 CPT | HT1080NT lethal
CCOC(=O)C1(Cc2ccc(Cl)cc2)CCN(C(=O)CCc2ccncc2)CC1 | -13% | -10% | u | 13µM* | -18% | -4%
CCCCC1S/C(=N/N=C/c2ccco2)NC1=O (configuration not stated) | 12% | 11% | 3 | u | 16µM* | 21%
CC(C)CC1C(=O)N(Cc2cn(Cc3ccco3)nn2)CCS(=O)(=O)N1Cc1ccc(-c2ccccc2)cc1 (configuration not stated) | u | x | u | u | 15µM* | -16%
O=C(Cn1cc([N+](=O)[O-])ccc1=O)N1CCc2ccccc21 | u | 23% | -1 | -4% | 1% | -1%
CCOC(=O)c1cnc(-n2cc(C)cn2)nc1Nc1ccccc1OCC | 5% | u | 27 | 6.5µM* | 10µM* | 19%
COCCCNC1=C(C#N)C(=O)NC(c2cccs2)S1 (configuration not stated) | 4% | x | -25 | -3% | -4% | 8%
COc1ccccc1/C=C/C=N/n1c(COc2ccccc2)n[nH]c1=S | 19% | 8% | 3 | 15µM* | u | 5%
COCCN1C(=O)c2oc3ccccc3c(=O)c2C1c1cccc(O)c1 (configuration not stated) | 15% | 4% | -8 | 1% | 8% | 10%
COc1ccc(NC(=O)CN2C(=O)NC3(CCCCCC3)C2=O)cc1Cl | u | 10% | -14 | u | u | -10%
CCCOC(=O)c1ccc(Oc2cn[nH]c2-c2ccc(O)cc2O)cc1 | -4% | 0% | 18 | u | u | 18µM*
CCCN(CC(=O)Nc1ccc(F)c(F)c1F)C(=O)CCc1nc2ccccc2c(=O)[nH]1 | -6% | 3% | 13 | -15% | u | -6%
CCOC(=O)C1=CC[C@H]2c3c(c4ccccc4n3C)C(=O)C1N2C | -5% | u | 13 | -21% | -3% | -3%
Oc1ccc(F)c2cccnc12 | 0% | -3% | -70* | 15µM* | 13µM* | u
CCCCC(=O)NC(c1ccc(N(C)C)cc1)c1ccc2cccnc2c1O (configuration not stated) | u | -1% | 116 | 0.73µM* | 1µM* | u
COc1ccc2c(c1)C(=NNc1ccc(C(=O)O)cc1)c1cc(OC)ccc1-2 | -19% | u | -3 | 23µM* | u | -10%
CC(C)CCN1C(Nc2ccccc2)=NC[C@@H]1Cc1ccccc1 | -2% | -9% | -15 | 16µM* | u | -17%
